Experiment [1] can be described thus: NCI Yeast Anticancer Drug Screen. Data for the rad50 strain (AID 155).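 Further: 0% = growth of vehicle-only cultures of the same strain.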 The following applies: S. cerevisiae rad50 strain growth inhibition; at 50.0 µM; hits give high values. In a few lines:
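Yeast carrying a defined DNA repair defect were exposed to test compounds, and growth was compared with vehicle-treated controls to give percent inhibition.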

Experiment [2] in a line: NCI Yeast Anticancer Drug Screen. Data for the mec2-1 strain (AID 157). The following applies: S. cerevisiae mec2-1 strain, at 50.0 µM, hits give high values. In a few lines:
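Readout is yeast growth inhibition, normalised to vehicle-treated controls, in the mec2-1 strain exposed to compound.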

Experiment [3] can be described thus: NCI Yeast Anticancer Drug Screen. Data for the sgs1 mgt1 strain (AID 161).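 Further: 0% = growth of cultures given vehicle only.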 The following applies: S. cerevisiae sgs1 mgt1 strain, at 50.0 µM, hits give high values. In outline: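 Yeast cells carrying a defined DNA-repair defect were exposed to test compounds. Growth inhibition was measured relative to vehicle-treated controls.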
A short description of experiment [4]: NCI Yeast Anticancer Drug Screen. Data for the cln2 rad14 strain (AID 165).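 Further: 0% = growth equal to vehicle treated cultures.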 The following applies: S. cerevisiae cln2 rad14 strain, at 50.0 µM, hits give high values. In outline: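 Relative to vehicle controls, growth inhibition of compound-treated cln2 rad14 yeast was recorded.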
A short description of experiment [5]: NCI Yeast Anticancer Drug Screen. Data for the bub3 strain (AID 167). Conditions: S. cerevisiae bub3 mutant strain, at 50.0 µM, hits give high values. In a few lines:
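Compounds were applied to a genetically altered yeast strain carrying a cell-cycle control defect. Growth inhibition was scored against vehicle-treated controls.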

Experiment [6] in a line: NCI Yeast Anticancer Drug Screen. Data for the mlh1 rad18 strain (AID 175). Conditions: S. cerevisiae mlh1 rad18 strain growth inhibition; at 50.0 µM; hits give high values. In outline: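 Test agents were incubated with a yeast strain of defined genotype (DNA damage repair defect). Inhibition of growth was derived by comparison with vehicle-exposed cultures.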

The panel holds about 79,000 compounds, 15% with a hit somewhere; the sample as a whole holds those more often. A number with no mark means an inactive call. Active and inactive are the calls of the source. No stated cut-off is given here; in the data, active means growth inhibition above about 70%; inactive means the rest.

With `COc1ccc([N+](=O)[O-])cc1CNCCCl`, the growth inhibition in experiment [1] is -2.75%; in experiment [2], 24.6%; in experiment [3], 36.5%; in experiment [4] it was -14.8%; in experiment [5] it was 20.1%; in experiment [6], 19.4%.
For the molecule `Cc1ccc(C2=CCNCC2)cc1`, the growth inhibition in experiment [1] is -9.45%; in experiment [2], -24.3%; in experiment [3] it was -4.3%; in experiment [4], 6.75%; in experiment [5], -12%; in experiment [6], -2.65%.
For the molecule `COc1cccc(C2(C#N)CCN(C)CC2)c1`, the growth inhibition in experiment [1] is 28.1%; in experiment [2], 23.1%; in experiment [3] it was 22.7%; in experiment [4] it was -7.45%; in experiment [5] it was 12.7%; in experiment [6], 62.5%.
Take `COc1cc(-c2[nH]ccc2Cl)oc1C1=C2N=C3C=C2C(C(C)C)C1CCCCCCCC3` (stereo not given): the growth inhibition was 85.3% (active) in experiment [1]; 83.6% (active) in experiment [2]; 89% (active) in experiment [3]; 89.1% (active) in experiment [4]; 88.3% (active) in experiment [5]; 89.6% (active) in experiment [6].
Take `O=NO.O=NO.[NH-]C1CCCCC1[NH-].[Pd+2]` (stereo not given): the growth inhibition in experiment [1] was -11.2%; in experiment [2] it was 13.1%; in experiment [3] it was 15.2%; in experiment [4], 21.2%; in experiment [5], 9.05%; in experiment [6] it was -0.3%.
`CCC(Br)C(=O)O` (stereo not given): the growth inhibition in experiment [1] was 26.6%; in experiment [2], -4.3%; in experiment [3], -0.3%; in experiment [4] it was -22.5%; in experiment [5], 24.4%; in experiment [6], 24.8%.
Consider `O=C(c1ccc([N+](=O)[O-])cc1)C1NC1c1ccccc1` (stereo not given), for which the growth inhibition is -24.2% in experiment [1]; -16.6% in experiment [2]; 24% in experiment [3]; -2.65% in experiment [4]; 22.3% in experiment [5]; -15.7% in experiment [6].
Take `C=C(C)[C@H]1CN[C@H](C(=O)O)[C@H]1CC(=O)O`: the growth inhibition in experiment [1] was -5.6%; in experiment [2], -5%; in experiment [3] it was -6.15%; in experiment [4], -19.9%; in experiment [5], -6.5%; in experiment [6] it was 5.05%.
Consider `NC(Cc1ccccc1)c1nccs1` (stereo not given), for which the growth inhibition in experiment [1] is -8.95%; in experiment [2], -26.6%; in experiment [3] it was -7.65%; in experiment [4], 11.2%; in experiment [5], -30.1%; in experiment [6], -2.6%.
In the case of `[CH3][Sn]([CH3])([CH3])[O]C(=O)CNC(=O)c1ccccc1`, the growth inhibition was -8.55% in experiment [1]; -4.1% in experiment [2]; -2.3% in experiment [3]; 27.9% in experiment [4]; 4.25% in experiment [5]; -0.3% in experiment [6].
Regarding `O=C(O)COc1ccc(Cl)cc1Cl` (tested in a mixture with another compound), the growth inhibition in experiment [1] is -0.5%; in experiment [2], -3.35%; in experiment [3] it was 14.7%; in experiment [4], -19.1%; in experiment [5], -9.5%; in experiment [6], -0.9%.
As to `C[P+](CCl)(CCl)CCl`, the growth inhibition in experiment [1] was 5.45%; in experiment [2], -6.45%; in experiment [3], -11.7%; in experiment [4], -7.3%; in experiment [5], -7.6%; in experiment [6], -10%.
As to `[N-]=[N+]=CC(=O)OCC(N)C(=O)O` (stereo not given), the growth inhibition was 4.5% in experiment [1]; -12.8% in experiment [2]; -5.35% in experiment [3]; 14.1% in experiment [4]; -6.7% in experiment [5]; -0.6% in experiment [6].
`C[N+](C)(C)CCNP(=O)(Oc1ccccc1)c1ccccc1` (stereo not given): the growth inhibition in experiment [1] is 4.15%; in experiment [2], 5.55%; in experiment [3], -22.5%; in experiment [4] it was 1.35%; in experiment [5], -1.55%; in experiment [6], 21.6%.
As to `Cc1cc(N(CCCl)CCCl)ccc1C=Nc1ccc(F)cc1[N+](=O)[O-]`, the growth inhibition is 4.3% in experiment [1]; 3.1% in experiment [2]; 2.65% in experiment [3]; 1.65% in experiment [4]; -8.45% in experiment [5]; 18.7% in experiment [6].
On to `CC(C)OC(N)=O`, for which the growth inhibition in experiment [1] was -2.35%; in experiment [2], -24.9%; in experiment [3], 29.2%; in experiment [4], 13.6%; in experiment [5], -21%; in experiment [6], -6.85%.
For `CC([NH-])C(C)[NH-].CC([NH-])C(C)[NH-].CC([NH-])C(C)[NH-].[Cr+6]` (stereo not given), the growth inhibition in experiment [1] is 9.9%; in experiment [2], 22.8%; in experiment [3], 10.7%; in experiment [4] it was 2%; in experiment [5], 1.9%; in experiment [6] it was 8.15%.
As for `C=CCOC(N)=O`, the growth inhibition was 6.85% in experiment [1]; 8.3% in experiment [2]; -0.3% in experiment [3]; 20.9% in experiment [4]; 22.5% in experiment [5]; 1.65% in experiment [6].
Take `CCCCCCC1C(=O)NC(=O)NC1=O`: the growth inhibition in experiment [1] is -4.25%; in experiment [2], -15.1%; in experiment [3], -8%; in experiment [4] it was -7.75%; in experiment [5], 2.6%; in experiment [6], -12.3%.
In the case of `O=C1NC2(CCCCC2)C(=O)N1CCCCCN(CCCl)CCCl`, the growth inhibition in experiment [1] is 22.8%; in experiment [2] it was 18.4%; in experiment [3], 2.1%; in experiment [4] it was -25.4%; in experiment [5], -9.75%; in experiment [6] it was -0.3%.

The record behind these values is PubChem BioAssay (NCI).
